Data: PubChem BioAssay (NCI)
This is part of a sample that, as a whole, favours compounds with a hit. Of some 83,000 tested, about 20% had one in any assay.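 The endpoint reported here, percent growth, reads 100 for growth as untreated, 0 for no net growth and -100 for all cells dead.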 Values without a mark were called inactive. Activity calls are given as the source filed them. How the source made its calls: active means growth percent below 10; inactive means the rest.

system: OVCAR-4 ovarian; assay: NCI-60 one-dose screen, 48 h (100 = growth as untreated, 0 = no growth, -100 = all killed); conditions: 10 µM

**Q.** How did the growth turn out when `CC1(C)CNC(=O)N1` was run?
**A.** 99.7%

**Q.** With `Nc1ccn([C@@H]2O[C@H](COP(=O)(O)O[C@@H]3C[C@H](n4cc(F)c(=O)[nH]c4=O)O[C@@H]3COP(=O)(O)O[C@@H]3C[C@H](n4cc(F)c(=O)[nH]c4=O)O[C@@H]3COP(=O)(O)O[C@@H]3C[C@H](n4cc(F)c(=O)[nH]c4=O)O[C@@H]3COP(=O)(O)O[C@@H]3C[C@H](n4cc(F)c(=O)[nH]c4=O)O[C@@H]3COP(=O)(O)O[C@@H]3C[C@H](n4cc(F)c(=O)[nH]c4=O)O[C@@H]3COP(=O)(O)O[C@@H]3C[C@H](n4cc(F)c(=O)[nH]c4=O)O[C@@H]3COP(=O)(O)O[C@@H]3C[C@H](n4cc(F)c(=O)[nH]c4=O)O[C@@H]3COP(=O)(O)O[C@@H]3C[C@H](n4cc(F)c(=O)[nH]c4=O)O[C@@H]3COP(=O)(O)O[C@@H]3C[C@H](n4cc(F)c(=O)[nH]c4=O)O[C@@H]3COP(=O)(O)O[C@@H]3C[C@H](n4cc(F)c(=O)[nH]c4=O)O[C@@H]3COP(=O)(O)OCCOCCOCCOCCOCCOCCO)[C@H](O)C2O)c(=O)n1` (stereo partly specified) as the compound, how does the growth read?
**A.** 84%

**Q.** For `CCCCN(CCCC)c1ccc(C(=NC(C)CCCN(CC)CC)c2ccc(N(C)C)cc2)cc1` (stereo unspecified), which growth is on record?
**A.** -13.5% (active)

**Q.** `Cc1nc2cc(-n3c(-c4ccc(F)cc4)nc4ccccc4c3=O)ccc2n1Cc1ccccc1` was tested. Which growth did it give?
**A.** -18.3% (active)

**Q.** With `CN(C)Cc1cccs1` as the compound, how does the growth read?
**A.** 109%

**Q.** Which growth does the source give for `CCCCCCCCCCCCc1ccc(C(=O)/C=C/C(=O)O)cc1` here?
**A.** 70.9%

**Q.** For `Nc1nsc(C(=O)c2ccc(O)cc2)n1`, which growth is on record?
**A.** 105%

**Q.** How did the growth turn out when `O=C(CSc1nnc(-c2ccc(Cl)cc2)o1)c1ccccc1` was run?
**A.** 112%

**Q.** `NC1CCC(Nc2nc(NCc3ccc(-c4cccs4)nc3)c3ncn(C4CCCC4)c3n2)CC1` (stereo unspecified) was tested. Which growth did it give?
**A.** 5.74% (active)

**Q.** `CCCCOCC(=O)NC(NP(=O)(N(C)C)N(C)C)C(Cl)(Cl)Cl` (stereo unspecified) was tested. Which growth did it give?
**A.** 116%

**Q.** Which growth does the source give for `CCOc1ccc(-n2cc(-c3ccc(N(C)C)cc3)[n+]3c2CCCCC3)cc1` here?
**A.** 9.15% (active)

**Q.** Which growth does the source give for `CCC1(C)OC(=O)NC1=O` (stereo unspecified) here?
**A.** 112%

**Q.** How did the growth turn out when `CC(=O)Nc1ccc(Sc2ccc(NC(C)=O)cc2)cc1` was run?
**A.** 102%

**Q.** `O=C1CC[C@@H](C(=O)N[C@H]2CSSC[C@@H](C(=O)NCCc3ccccc3)NC(=O)[C@H](Cc3ccccc3)NC(=O)[C@@H]3CCCN3C(=O)[C@@H]3CCCN3C2=O)N1` was tested. Which growth did it give?
**A.** 105%

**Q.** With `O=C1CC(c2cccc(-c3cccnc3)c2)=Nc2ccc(Br)cc2N1` as the compound, how does the growth read?
**A.** -4.81% (active)

**Q.** Which growth does the source give for `Clc1cc(Cl)c(OCCCCCCN2CCNCC2)c(Cl)c1` here?
**A.** 86.9%

**Q.** For `CCCCCC(CCC)COC(=O)c1ccc(OC)cc1` (stereo unspecified), which growth is on record?
**A.** 109%

**Q.** `O=c1oc2cc(OS(=O)(=O)C3CC3)ccc2c2c1CCCCCC2` was tested. Which growth did it give?
**A.** 65.3%

**Q.** How did the growth turn out when `C=C1C(=O)O[C@H]2[C@H]1CC/C(COC(=O)OCCCCCOC(=O)OC/C1=C/CC[C@@]3(C)O[C@H]3[C@H]3OC(=O)C(=C)[C@@H]3CC1)=C\CC[C@@]1(C)O[C@@H]21` was run?
**A.** -43% (active)

**Q.** How did the growth turn out when `CCOC(=O)c1c(Cl)c2c(n1Cc1cccc(OC)c1)-c1oncc1CC2` was run?
**A.** 56.7%

**Q.** For `COc1cc2nc(Sc3sc(N)nc3C)n(-c3ccc(Oc4ccccc4)cc3)c(=O)c2cc1OC`, which growth is on record?
**A.** 50.7%

**Q.** `CCCCCCCCCCN=C(c1ccc(N(C)C)cc1)c1ccc(N(C)C)cc1` was tested. Which growth did it give?
**A.** 59.8%

**Q.** For `Cc1cccc2c(Nc3ccc(NS(C)(=O)=O)cc3)c3ccc([N+](=O)[O-])cc3nc12`, which growth is on record?
**A.** 16.6%

**Q.** Which growth does the source give for `C[C@H](NC(=O)[C@@H]1CSSC[C@@H](NC(=O)Cc2nc3ccccc3cc2O)C(=O)NCC(=O)N1C)c1ccccc1` here?
**A.** 63.6%

**Q.** `O=C(Nc1ccc(CN2CCOCC2)cc1)c1ccc(-c2cc(Cl)ccc2Cl)o1` was tested. Which growth did it give?
**A.** 50.6%

**Q.** `COc1c(-c2c3sc(=O)[nH]c3nc3c2c(=O)[nH]n3C(C)C)cc2c(c1OC)OCO2` was tested. Which growth did it give?
**A.** 107%

**Q.** For `COc1ccc(-c2nnc(SCC(=O)c3ccccc3)o2)cc1`, which growth is on record?
**A.** 108%

**Q.** With `S=c1c2ncccc2c(-c2ccccn2)nn1Cc1ccccn1` as the compound, how does the growth read?
**A.** 97.2%

**Q.** For `COc1cc(C2C=C(c3ccc(Cl)c(Cl)c3)N=C3SC(C)=CN32)cc(OC)c1OC` (stereo unspecified), which growth is on record?
**A.** 67.8%

**Q.** With `O=C(NCCc1nccs1)c1cnc2c(S)cccc2c1` as the compound, how does the growth read?
**A.** 27.1%

**Q.** How did the growth turn out when `N#Cc1c(-c2ccccc2)nc(SCC(=O)N2CCOCC2)[nH]c1=O` was run?
**A.** 104%
